Out of some 52,000 compounds screened, about 4,300 (8.3%) were called active. Shown is part of a subset that was picked to be rich in actives. A number with no mark means an inactive call. No stated cut-off is given here; in the data, active means survival mostly below about 52% (no sharp cut-off); inactive means mostly above about 56%.
Each compound was assayed on DeltatarO mutant (assay: growth inhibition of S. aureus wild type versus tarO mutant, primary screen, teichoic acid synthesis inhibitors, RN4220, OD600 (AID 463173)). Settings: OD600, 18 h, stronger effect = lower value, screened at 18.75 µg/mL (by protocol).
With CN(C)c1ccc(CNC(=O)c2ccc(Cn3c(=O)c4cccn4c4cccnc43)cc2)cc1 the survival was 60%. For CC(=O)Nc1ccccc1-c1nc2ccccc2n(C(C)C(=O)Nc2ccccc2C(F)(F)F)c1=O (stereo not given), the survival was 98%. Cc1ccc2onc(CC(=O)Nc3ccc(C(C)C)cc3)c2c1 was tested, and the survival was 46% (active). COc1cccc(C(=O)Nc2c(C(=O)Nc3ccc(F)cc3)oc3ccccc23)c1OC was tested, and the survival was 60%. Compound CCCN1C(=O)c2[nH]nc(-c3ccccc3)c2C1c1cccc(O)c1 (stereo not given) has a survival of 54%. With Cc1ccc2[nH]c3c(=O)n(CC(=O)N(C)Cc4ccccc4)ncc3c2c1 the survival was -1% (active). In the case of O=S(=O)(Nc1nc2n(n1)C(c1ccc(F)cc1)C=C(c1ccccc1)N2)c1ccccc1 (stereo not given), the survival is reported as 73%. COc1ccc(CNC(=O)CCCn2nc(C)c3sc4ccccc4c3c2=O)cc1OC gave a survival of 87%. CCOC(=O)c1c(C)[nH]c(C)c1S(=O)(=O)N1CCC(C(=O)NCc2ccc(F)cc2)CC1 was tested, and the survival was 6% (active). With CCn1c(=O)c2sccc2n2c(CCC(=O)Nc3ccc(F)cc3)nnc12 the survival was 82%. In the case of CCCNC(=O)c1c(NC(=O)c2ccccc2)sc2c1CCC(C(C)(C)C)C2 (stereo not given), the survival is reported as 9% (active). With COc1ccc2oc(=O)c(C(=O)Nc3ccc(C(=O)O)cc3)cc2c1 the survival was 136%. With Cc1ccc(Nc2nc3ccccc3c3nnc(C)n23)c(C)c1 the survival was 70%. Cc1cc(O)c(C(=O)c2cnc3c(c2)COc2ccccc2-3)cc1Cl gave a survival of 76%. For COc1cccc(NC(=O)CN2C=NS(=O)(=O)c3ccccc32)c1, the survival was 122%. Work on CCCn1c(=O)c2sccc2n2c(CCCC(=O)Nc3ccc(C)c(F)c3)nnc12 yielded a survival of 88%. CC(=O)N1c2ccccc2C(=O)C1N1CCN(c2cccc(C(F)(F)F)c2)CC1 (stereo not given) showed a survival of 91%. CCN(c1cc(C)cc(C)c1)S(=O)(=O)c1nnc(NC(=O)c2cccc(F)c2)s1 was tested, and the survival was 37% (active). Cc1cccc(C)c1OCCCn1c(CCNC(=O)C2CCCCC2)nc2ccccc21 was tested, and the survival was 1% (active). Compound Cc1cccc(N(CC(=O)NCc2ccccc2)S(C)(=O)=O)c1C has a survival of 70%. With COc1ccccc1N1CCN(C(=O)c2ccc(Nc3nc4ccccc4n4nnnc34)cc2)CC1 the survival was 59%. CCCNC(=O)c1c(NC(=O)c2ccc(C)cc2)sc2c1CCCCC2 gave a survival of 65%. CCOC(=O)c1cc2c(ccn2C)n1Cc1ccc(OC(F)(F)F)cc1 showed a survival of 96%. Cc1c(C(=O)N2CCCC2)oc2c1-c1nn(CC(=O)NCc3cccc(Br)c3)cc1CC2 gave a survival of 75%. With Cc1ccccc1Cn1c(C(=O)O)c(CNCc2cccc(F)c2)c2ccccc21 the survival was 52% (active). In the case of NC(=O)CSc1nnc(Cn2cnc3ccccc32)o1, the survival is reported as 79%. In the case of COc1cccc(NC(=O)C2CCCN2S(=O)(=O)c2ccc3nc(-c4ccccc4)[nH]c3c2)c1 (stereo not given), the survival is reported as 44% (active). c1cn(CCCNc2ncnc3sc4c(c23)CCCCC4)cn1 was tested, and the survival was 65%. Cc1oc(-c2cccc(Cl)c2)nc1CN1CCC(C(=O)NCc2ccc(F)cc2)CC1 was tested, and the survival was 124%. In the case of Cc1cc(NC(=O)C2CCC(CNS(=O)(=O)c3ccc(Br)s3)CC2)ccc1Br (stereo not given), the survival is reported as 93%. With Cc1ccc(NC(=O)C2CCN(S(=O)(=O)c3c(C)noc3C)CC2)cc1C the survival was 91%. CCC(=O)N1CCc2cc(Br)cc(S(=O)(=O)CCC(=O)Nc3ccccc3C)c21 was tested, and the survival was 87%. In the case of COc1ccc(N(CC(=O)NCc2ccc(F)cc2)S(=O)(=O)c2c(C)noc2C)cc1, the survival is reported as 82%. For COc1ccc(S(=O)(=O)CCc2nc3ccccc3n2CC(=O)O)cc1, the survival was 113%. COc1ccc(-c2ccc(CCC(=O)O)n2CC(=O)Nc2cccc(C(F)(F)F)c2)cc1 was tested, and the survival was 54% (active). Work on O=C(CSc1nc(-c2ccc(F)cc2)cc(C(F)(F)F)n1)NCCc1ccccc1 yielded a survival of 73%. Compound COc1ccc2c(CNCCc3cccs3)c(C(=O)O)n(Cc3ccccc3C)c2c1 has a survival of 94%. Compound Cc1ccccc1NC(=O)Cn1c(=O)n(CCCCCC(=O)NCc2ccc3c(c2)OCO3)c(=O)c2sccc21 has a survival of 84%. For O=C(Cc1ccccc1F)N1CCC(c2nc3c(nnn3Cc3cccc(Cl)c3)c(=O)[nH]2)CC1, the survival was 44% (active). CN1CC(=O)Nc2cc(C(=O)O)ccc21 showed a survival of 87%. Cc1cc(N2CCN(c3cccc(C)c3C)CC2)n2nc(C)c(-c3ccc(Cl)cc3)c2n1 was tested, and the survival was 87%. Cc1ccc(-c2nn(CC(=O)NC3CCCCC3)c3c2cnc2ccc(F)cc23)cc1C was tested, and the survival was 0% (active). COc1ccc(CNC(=O)CCc2c(C)nc3cc(-c4ccc(OC)cc4OC)nn3c2C)cc1 gave a survival of 121%. With COc1ccc(-n2ccnc(NCCc3ccc(S(N)(=O)=O)cc3)c2=O)cc1 the survival was 66%. With Cc1cc(O)c(CN2CCN(c3ccc(F)cc3)CC2)c2oc(=O)cc(C)c12 the survival was 46%. With CCC1CN(C(=O)Nc2cc(C)ccc2OC)c2cc(Cl)ccc2O1 (stereo not given) the survival was 44% (active). In the case of CC1CCCN(C(=O)CSc2c3c(nc4cc(Cl)ccc24)CCCC3)C1 (stereo not given), the survival is reported as -5% (active). Work on CCOc1ccc(-c2cc(NC(=O)c3ccccc3)c(C(=O)OC)s2)cc1 yielded a survival of 94%. CC(C)c1ccc(NC(=O)C2CCCN2S(=O)(=O)c2ccc3nc(-c4ccccc4)[nH]c3c2)cc1 (stereo not given) gave a survival of 44%. With O=C(C1CC1)N1CCc2cc(Br)cc(S(=O)(=O)Nc3ccc(C(F)(F)F)cc3)c21 the survival was 41% (active). CC1=C(C(=O)Nc2ccccc2C)C(c2ccc[nH]2)n2ncnc2N1 (stereo not given) showed a survival of 102%. Compound CCc1ccc(CNC(=O)Cn2nc(C)c3c(C)n(-c4ccc(C)cc4)nc3c2=O)cc1 has a survival of 79%. With COc1ccc(OCC(=O)Nc2ccc3c(c2)OCO3)cc1 the survival was 76%. For O=C(CCCN1C(=O)C(c2ccccc2)Oc2cccnc21)Nc1ccccc1C(F)(F)F (stereo not given), the survival was 100%. O=C(O)CC1CCS(=O)(=O)C1 (stereo not given) showed a survival of 62%. For O=C(NCc1ccc2c(c1)OCO2)c1ccc2c(c1)N(Cc1c(F)cccc1Cl)C(=O)c1ccccc1S2, the survival was 86%. Cc1ccccc1CN1C(=O)C(O)(CC(=O)c2cccc(Br)c2)c2ccccc21 (stereo not given) showed a survival of 71%. With CCOc1ccccc1CNC(=O)CN(c1ccc(C)cc1)S(=O)(=O)N(C)C the survival was 70%. Work on CCc1ccccc1N1C(=O)N(CC(=O)c2ccc(OC)cc2)c2ccccc2S1(=O)=O yielded a survival of 79%. COc1ccc(-n2cnc3cc(C(=O)NCCC4=CCCCC4)ccc32)cc1 was tested, and the survival was 75%. Compound CC(C)c1ccc(NS(=O)(=O)c2ccc3nc(-c4ccccc4)[nH]c3c2)cc1 has a survival of 67%. In the case of Cc1ccc(Cl)cc1-n1nnc(-c2nsc(NC(=O)c3ccccc3Cl)n2)c1C, the survival is reported as 6% (active). For CCOC(=O)c1ccc(NC(=O)c2cc(=O)c3ccc(C)c(C)c3o2)cc1, the survival was 45% (active). For Cn1c2ccccc2c2c(C(=O)N3CCN(c4ccc(F)cc4)CC3)cn(C3CCCCC3)c(=O)c21, the survival was 132%. Cc1ccc(CN(Cc2ccco2)C(=O)c2ccc(Cl)cc2Cl)cc1 gave a survival of 53%. Work on CC1CCN(c2nc(N3CCCCC3)nc(N3CCCCC3)n2)CC1 yielded a survival of 62%. O=C(Nc1cc(-c2nc3ccccc3o2)ccc1Cl)c1cccc2c(Cl)cccc12 gave a survival of 56%. Cc1ccc(CNC(=O)c2nc(S(=O)(=O)Cc3ccc(C)cc3)ncc2Cl)cc1 was tested, and the survival was 41% (active). With COc1cc(NC(=O)N2CCN(c3cc(-c4noc(C)n4)ccc3C)CC2)cc(OC)c1OC the survival was 55%. With CCOc1ccc(N(c2nc(-c3ccc(OC)c(OC)c3)no2)c2nc(-c3ccc(OC)c(OC)c3)no2)cc1 the survival was 73%. CCOc1ccc(NC(=O)NCCN2CCN(c3cc(Cl)ccc3C)CC2)cc1 was tested, and the survival was 54%. CCc1ccc(Oc2c(C(F)(F)F)oc3c(CN4CCCC(C)C4)c(O)ccc3c2=O)cc1 (stereo not given) showed a survival of 77%. CCN1CCN(CCCNC(=O)c2cnn(-c3ccc(OC)cc3)c2C2CCN(C(=O)OC(C)(C)C)CC2)CC1 was tested, and the survival was 95%. For COc1ccc(-c2cn3c(n2)sc2cc(C(=O)NCCCN4CCCCC4)ccc23)cc1, the survival was 69%. In the case of Cc1nc2ccn(Cc3cccs3)c(=O)c2cc1C(=O)Nc1ccccc1, the survival is reported as 84%. For CC1CCc2c(sc3nc(-c4cc5ccccc5oc4=O)nc(Cl)c23)C1 (stereo not given), the survival was 61%. O=C(CSc1nc(-c2cccc(F)c2)[nH]c1-c1ccccc1)Nc1ccc2c(c1)OCCO2 gave a survival of 94%. COc1ccc(NC(=O)CN2C(=O)CCn3nc(-c4cccn4C)cc32)cc1 showed a survival of 81%. For CCc1nn(CCCC(=O)N2CCN(c3ccc(OC)cc3)CC2)c(=O)c2cc3occc3n12, the survival was 87%. CCC(=O)N1c2nc(C(C)C)nn2C2(CCCCC2)[C@@H]2CCCC[C@@H]21 gave a survival of 81%. With Cc1cc(=O)oc2cc(OCC(=O)NCc3ccco3)ccc12 the survival was 74%. O=C(O)CNCc1nc2ccccc2[nH]1 showed a survival of 95%. In the case of Cc1ccc(Cn2ccc(NC(=O)c3cc(-c4ccc(Cl)c(Cl)c4)on3)n2)cc1, the survival is reported as 45% (active). For CC(C)c1ccc2occ(CC(=O)Nc3ccccc3Cl)c2c1, the survival was 85%. In the case of Cc1ccc(NC(=O)Nc2nnc(SCC(=O)Nc3ccc(F)cc3F)s2)cc1, the survival is reported as 102%. In the case of Cc1cccc(CNC(=O)Cn2ccc3cc(S(=O)(=O)N4CCC(C)CC4)ccc32)c1, the survival is reported as 76%. Compound Cc1ccc(S(=O)(=O)c2nc(-c3ccco3)oc2SCc2ccc(F)cc2)cc1 has a survival of 66%. For CC1(C)Oc2ccc(C(=O)N/N=C/c3cccs3)cc2NC1=O, the survival was 58%. O=C(c1ccc2c(Cl)c3c(nc2c1)CCCC3)N1CCN(c2ccc(Cl)cc2)CC1 gave a survival of 92%. In the case of CCN(CC)c1cc(C)c2cc(NC(=O)c3ccccc3OC)ccc2n1, the survival is reported as 7% (active). Work on CCCOc1ccc(C(=O)N(Cc2ccc(Cl)cc2)Cc2ccco2)cc1 yielded a survival of 50%. With Clc1ccc(Nc2nc(-c3ccccc3)c3cc(Cl)ccc3n2)cc1 the survival was 54%. For CCc1cccc(C)c1Nc1c(-c2ccc(SC)cc2)nc2sccn12, the survival was 50%. With COc1ccc(-c2cc(C(F)(F)F)nc(SCC(=O)NCc3ccc(Cl)cc3)n2)cc1 the survival was 62%. For Cc1cccc(C(=O)NC2=NC(c3ccc(Cl)cc3)CC(=O)N2)c1 (stereo not given), the survival was 88%.

Source: PubChem BioAssay AID463173 (ICCB-Longwood Screening Facility, Harvard Medical School, 2010)
